# Source: PubChem BioAssay (NCATS)
# Values without a mark were called inactive. Records with an inconclusive call do not appear. Where a call stands in place of a potency, no number is given. Calls of active or inactive are those of the source. Unless noted, calls follow the shape of the dose curve; as a rule, active = well fitted curve in the direction sought with a large enough effect; inconclusive = small, poorly fitted or top-dose-only effect, or another doubt; inactive = no such curve, though single readings can be large; an effect the other way counts as inactive or inconclusive.
# Legend:
# [1] = target: Cytochrome P450 1A2 (Homo sapiens) (UniProt P05177); test: p450-cyp1a2 (AID 410; calls by dose curve; also: potency is read from the fitted curve at half-maximal effect)
# Cytochrome P450 1A2 (Homo sapiens), sequence (P05177 whole entry, looked up): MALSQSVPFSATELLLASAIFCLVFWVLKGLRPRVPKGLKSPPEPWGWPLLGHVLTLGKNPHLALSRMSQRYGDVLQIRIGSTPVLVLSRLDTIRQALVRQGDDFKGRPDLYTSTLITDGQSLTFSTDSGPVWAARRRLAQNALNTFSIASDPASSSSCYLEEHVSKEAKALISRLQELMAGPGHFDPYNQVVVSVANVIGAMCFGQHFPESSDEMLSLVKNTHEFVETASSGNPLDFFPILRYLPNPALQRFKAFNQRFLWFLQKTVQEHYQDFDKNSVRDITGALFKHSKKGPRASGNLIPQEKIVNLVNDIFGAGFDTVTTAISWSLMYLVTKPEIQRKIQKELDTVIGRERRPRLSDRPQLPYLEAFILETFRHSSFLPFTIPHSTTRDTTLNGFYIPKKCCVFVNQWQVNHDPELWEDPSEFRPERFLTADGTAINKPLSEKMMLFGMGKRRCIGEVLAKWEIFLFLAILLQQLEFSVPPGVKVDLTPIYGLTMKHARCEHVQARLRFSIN
# Summary of the method: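 Luminescent readout of luciferin formed from Luciferin-ME by human CYP1A2; data normalized against complete inhibition by 57 uM furafylline. Enzyme 20nM, substrate 100uM at Km, 100mM KPO4 buffer, 60 min reaction at room temperature.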
# [2] = target: Glucocorticoid receptor (Homo sapiens) (UniProt P04150); test: GR-EFC Redistribution (AID 451; calls by dose curve; also: potency is read from the fitted curve at half-maximal effect); conditions: CHO-K1 GR-EFC translocation, beta-gal luminescence, 2 h
# Glucocorticoid receptor (Homo sapiens), sequence (P04150 whole entry, looked up, the tested form may be a part): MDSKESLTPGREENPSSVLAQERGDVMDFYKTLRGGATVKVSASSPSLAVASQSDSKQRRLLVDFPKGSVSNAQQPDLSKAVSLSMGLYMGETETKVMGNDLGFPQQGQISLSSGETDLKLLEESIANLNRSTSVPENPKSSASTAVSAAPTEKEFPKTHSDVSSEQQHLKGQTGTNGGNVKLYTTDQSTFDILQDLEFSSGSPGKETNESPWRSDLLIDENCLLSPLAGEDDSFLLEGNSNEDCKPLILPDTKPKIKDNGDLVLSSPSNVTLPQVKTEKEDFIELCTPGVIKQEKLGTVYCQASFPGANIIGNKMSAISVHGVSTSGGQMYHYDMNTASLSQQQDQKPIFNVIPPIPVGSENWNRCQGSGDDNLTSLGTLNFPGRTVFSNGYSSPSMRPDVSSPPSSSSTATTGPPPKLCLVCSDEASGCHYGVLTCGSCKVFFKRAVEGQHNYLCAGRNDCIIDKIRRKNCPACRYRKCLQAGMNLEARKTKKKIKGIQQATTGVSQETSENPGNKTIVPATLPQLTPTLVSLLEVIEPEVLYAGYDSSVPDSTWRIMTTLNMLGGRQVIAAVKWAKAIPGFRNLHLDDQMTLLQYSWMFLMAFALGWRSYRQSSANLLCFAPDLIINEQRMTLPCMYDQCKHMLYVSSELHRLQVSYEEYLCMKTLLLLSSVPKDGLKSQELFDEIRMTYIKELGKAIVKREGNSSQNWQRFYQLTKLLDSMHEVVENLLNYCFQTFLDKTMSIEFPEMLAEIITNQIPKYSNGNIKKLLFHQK
# Summary of the method: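 Translocation of GR-ED fusion to nuclear EA restores b-gal, read by luminescence after 1 h room-temperature detection. Engineered CHO-K1 biosensor cells, 1,000/well, exposed 2 h at 37 C to titrations up to 46 uM final.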
# [3] = target: 3',5'-cyclic-AMP phosphodiesterase 4B (Homo sapiens) (UniProt Q07343); test: qHTS Assay for Inhibitors of PDE-IV (AID 607; active = well fitted activation curve with a large enough effect in the main read-out, with a control signal flat, not every such curve was filed as active)
# 3',5'-cyclic-AMP phosphodiesterase 4B (Homo sapiens), sequence (Q07343 whole entry, looked up): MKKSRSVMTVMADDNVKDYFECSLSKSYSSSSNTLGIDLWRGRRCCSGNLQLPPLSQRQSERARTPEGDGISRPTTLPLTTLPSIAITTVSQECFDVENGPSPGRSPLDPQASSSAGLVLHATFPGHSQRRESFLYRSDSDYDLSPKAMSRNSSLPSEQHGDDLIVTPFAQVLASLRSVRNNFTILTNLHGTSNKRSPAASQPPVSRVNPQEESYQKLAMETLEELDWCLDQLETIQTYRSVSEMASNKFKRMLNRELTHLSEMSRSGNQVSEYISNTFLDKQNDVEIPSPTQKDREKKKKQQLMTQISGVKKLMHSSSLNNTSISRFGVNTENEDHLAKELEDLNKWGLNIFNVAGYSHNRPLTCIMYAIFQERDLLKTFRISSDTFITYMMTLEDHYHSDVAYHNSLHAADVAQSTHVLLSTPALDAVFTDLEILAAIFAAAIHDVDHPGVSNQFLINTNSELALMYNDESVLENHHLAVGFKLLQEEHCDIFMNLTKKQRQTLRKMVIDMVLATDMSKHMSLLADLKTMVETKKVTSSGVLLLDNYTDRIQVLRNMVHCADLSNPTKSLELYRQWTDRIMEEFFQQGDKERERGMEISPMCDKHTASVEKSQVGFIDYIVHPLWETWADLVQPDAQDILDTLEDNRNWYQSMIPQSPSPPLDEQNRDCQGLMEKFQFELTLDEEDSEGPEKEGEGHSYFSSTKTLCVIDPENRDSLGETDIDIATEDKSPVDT
# Summary of the method: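 Live HEK293 cells with a modified cyclic nucleotide-gated (CNG) channel report intracellular cAMP via membrane-potential dye fluorescence (ex 535/em 590 nm). Endogenous PDE-IV was targeted. Compounds were tested at up to 22.9 uM final; RO 20-1724 100 uM served as control.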
# [4] = target: Cytochrome P450 2D6 (Homo sapiens) (UniProt P10635); test: qHTS Assay for Inhibitors and Substrates of Cytochrome P450 2D6 (AID 891);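 also: luciferin methyl ether substrate demethylated by CYP2D6 with NADPH regeneration; nearly all actives have a fitted effect of over 60% in size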
# Cytochrome P450 2D6 (Homo sapiens), sequence (P10635 whole entry, looked up): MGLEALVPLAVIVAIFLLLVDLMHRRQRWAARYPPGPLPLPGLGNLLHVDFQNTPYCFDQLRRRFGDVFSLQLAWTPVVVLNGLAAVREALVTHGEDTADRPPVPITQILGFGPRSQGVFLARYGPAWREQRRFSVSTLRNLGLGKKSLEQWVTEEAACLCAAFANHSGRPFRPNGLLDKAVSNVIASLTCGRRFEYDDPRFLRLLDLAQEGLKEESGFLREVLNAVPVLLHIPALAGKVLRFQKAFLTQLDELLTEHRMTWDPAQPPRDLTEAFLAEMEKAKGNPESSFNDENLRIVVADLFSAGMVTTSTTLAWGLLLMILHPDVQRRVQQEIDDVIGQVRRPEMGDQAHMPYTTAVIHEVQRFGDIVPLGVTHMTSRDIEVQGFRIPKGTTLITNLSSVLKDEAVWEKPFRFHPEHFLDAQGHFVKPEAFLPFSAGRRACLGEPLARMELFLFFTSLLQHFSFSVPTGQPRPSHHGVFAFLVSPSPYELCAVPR
# Summary of the method: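 Human CYP2D6 (5 nM) with 30 uM Luciferin-ME EGE (at Km) in 100 mM KPO4, compound preincubated 10 min, then NADPH regeneration system for 60 min at room temperature. Luciferin read by luminescence; normalized to 1.43 uM quinidine.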
# [5] = target: Cytochrome P450 2C19 (Homo sapiens) (UniProt P33261); test: qHTS Assay for Inhibitors and Substrates of Cytochrome P450 2C19 (AID 899); also: nearly all actives have a fitted effect of over 60% in size; also: potency is read from the fitted curve at half-maximal effect
# Cytochrome P450 2C19 (Homo sapiens), sequence (P33261 whole entry, looked up): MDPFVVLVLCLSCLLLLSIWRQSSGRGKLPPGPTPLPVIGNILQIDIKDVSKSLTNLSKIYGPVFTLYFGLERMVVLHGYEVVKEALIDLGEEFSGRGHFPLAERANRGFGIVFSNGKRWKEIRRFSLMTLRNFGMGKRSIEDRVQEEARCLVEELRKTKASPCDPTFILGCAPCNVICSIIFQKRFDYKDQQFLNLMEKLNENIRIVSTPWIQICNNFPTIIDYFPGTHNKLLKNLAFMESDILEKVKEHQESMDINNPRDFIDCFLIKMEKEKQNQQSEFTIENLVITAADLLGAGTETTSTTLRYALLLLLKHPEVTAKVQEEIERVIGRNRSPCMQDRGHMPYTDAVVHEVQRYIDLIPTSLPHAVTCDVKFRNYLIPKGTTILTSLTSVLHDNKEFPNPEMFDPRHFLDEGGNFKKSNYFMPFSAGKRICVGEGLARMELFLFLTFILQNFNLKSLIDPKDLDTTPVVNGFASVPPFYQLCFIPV
# Summary of the method: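 Luminescence readout of luciferin formed from 10uM Luciferin-H EGE (KM level) by 5 nM CYP2C19 in 50mM KPO4. 60 min NADPH-driven reaction at 37C after 10 min compound preincubation; data scaled to 57uM ketoconazole inhibition.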
# [6] = target: Mitogen-activated protein kinase 10 (Mus musculus) (UniProt Q61831); test: JNK3 AlphaScreen Assay (AID 530; active = well fitted curve in either direction with a large enough effect, not every such curve was filed as active;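 also: kinase came from lysate of stimulated human HepG2 cells; signal reports phosphorylation of biotinylated GST-cJun 1-79 at Ser73 with 10 µM ATP; series mostly up to about 57 µM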)
# Summary of the method: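 Compound titrations were preincubated 15 minutes at room temperature with substrate, antibody and pre-activated JNK3-containing HepG2 lysate. Reactions were started with 10 uM ATP and stopped with EDTA-containing bead buffer for AlphaScreen detection.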
# [7] = target: Cytochrome P450 2C9 (Homo sapiens) (UniProt P11712); test: qHTS Assay for Inhibitors and Substrates of Cytochrome P450 2C9 (AID 883); also: nearly all actives have a fitted effect of over 60% in size; also: potency is read from the fitted curve at half-maximal effect
# Cytochrome P450 2C9 (Homo sapiens), sequence (P11712 whole entry, looked up): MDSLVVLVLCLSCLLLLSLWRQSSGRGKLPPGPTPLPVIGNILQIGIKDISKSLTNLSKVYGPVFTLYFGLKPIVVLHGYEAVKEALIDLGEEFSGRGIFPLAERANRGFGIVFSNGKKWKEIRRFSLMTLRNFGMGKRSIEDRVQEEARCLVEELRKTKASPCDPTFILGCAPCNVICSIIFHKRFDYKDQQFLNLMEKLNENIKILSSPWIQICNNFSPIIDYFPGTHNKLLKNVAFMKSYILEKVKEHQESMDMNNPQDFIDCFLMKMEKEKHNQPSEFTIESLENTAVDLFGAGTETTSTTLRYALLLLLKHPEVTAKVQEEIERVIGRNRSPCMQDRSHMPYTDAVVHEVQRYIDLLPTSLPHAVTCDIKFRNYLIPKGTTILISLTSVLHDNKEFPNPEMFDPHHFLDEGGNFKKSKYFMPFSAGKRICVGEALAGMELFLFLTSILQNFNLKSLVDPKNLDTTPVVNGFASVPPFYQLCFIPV
# Summary of the method: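 Luminescent read-out of deoxyluciferin hydroxylation, normalized to 57uM sulphaphenazole (AC100). Reaction: 10nM enzyme, 100uM Luciferin-H (equal to KM), 25mM KPO4, 10 min compound preincubation, then 60 min with NADPH regeneration, both at 37C.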
# [8] = target: Cytochrome P450 3A4 (Homo sapiens) (UniProt P08684); test: qHTS Assay for Activators of Cytochrome P450 3A4 (AID 885); also: nearly all actives have a fitted effect of over 65% in size
# Cytochrome P450 3A4 (Homo sapiens), sequence (P08684 whole entry, looked up): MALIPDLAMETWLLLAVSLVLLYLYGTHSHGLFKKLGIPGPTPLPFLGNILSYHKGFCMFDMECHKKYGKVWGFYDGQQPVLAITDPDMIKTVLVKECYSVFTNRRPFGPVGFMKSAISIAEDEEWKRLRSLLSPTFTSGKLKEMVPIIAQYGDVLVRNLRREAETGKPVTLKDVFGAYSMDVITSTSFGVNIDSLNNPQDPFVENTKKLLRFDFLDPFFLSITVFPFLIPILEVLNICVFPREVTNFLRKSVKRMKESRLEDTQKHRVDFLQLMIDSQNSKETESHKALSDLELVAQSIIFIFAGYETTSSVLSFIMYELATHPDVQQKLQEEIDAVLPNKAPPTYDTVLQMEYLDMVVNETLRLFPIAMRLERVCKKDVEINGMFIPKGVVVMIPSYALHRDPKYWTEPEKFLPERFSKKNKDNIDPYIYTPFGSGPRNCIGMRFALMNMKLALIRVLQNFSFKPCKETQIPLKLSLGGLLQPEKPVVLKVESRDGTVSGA
# Summary of the method: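 Quantitative HTS format: compounds preincubated with 20nM human CYP3A4 and Luciferin-PPXE substrate at KM, reaction started by NADPH regeneration, stopped after 60 min, luciferase luminescence read 20 min later.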
# [9] = target: Tyrosyl-DNA phosphodiesterase 1 (Homo sapiens) (UniProt Q9NUW8); test: Confirmation Assay for Inhibitors of Tyrosyl-DNA Phosphodiesterase (TDP1) (AID 489007); conditions: recombinant human TDP1 enzymatic activity, dose-response; also: potency is read from the fitted curve at half-maximal effect; nearly all actives have a fitted effect of over 40% in size
# Tyrosyl-DNA phosphodiesterase 1 (Homo sapiens), sequence (Q9NUW8 whole entry, looked up): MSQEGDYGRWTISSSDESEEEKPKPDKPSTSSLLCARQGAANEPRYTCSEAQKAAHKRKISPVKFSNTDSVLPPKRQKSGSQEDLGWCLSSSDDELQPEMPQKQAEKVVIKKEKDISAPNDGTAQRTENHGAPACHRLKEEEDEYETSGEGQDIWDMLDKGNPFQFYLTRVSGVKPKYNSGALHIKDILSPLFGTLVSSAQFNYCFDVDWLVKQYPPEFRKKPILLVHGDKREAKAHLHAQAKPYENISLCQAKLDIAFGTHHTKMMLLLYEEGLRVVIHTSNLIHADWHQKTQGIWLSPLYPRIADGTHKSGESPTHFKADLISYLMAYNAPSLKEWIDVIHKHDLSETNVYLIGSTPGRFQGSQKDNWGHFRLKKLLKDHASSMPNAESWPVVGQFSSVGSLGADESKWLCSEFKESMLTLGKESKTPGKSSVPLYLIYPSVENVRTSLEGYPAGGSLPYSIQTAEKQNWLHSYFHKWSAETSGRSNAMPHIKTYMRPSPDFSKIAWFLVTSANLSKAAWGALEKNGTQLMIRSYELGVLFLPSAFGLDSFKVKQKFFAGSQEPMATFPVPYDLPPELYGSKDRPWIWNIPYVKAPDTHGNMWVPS
# Summary of the method: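 Tdp1 1 nM + cpd, 15 min RT; add biotin/phosphotyrosine-FITC oligo 15 nM, 5 min RT; add AS donor/acceptor beads 10 ug/ml, 10 min RT; read AlphaScreen. No-enzyme wells = max signal.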
smiles,measurement,setting,value
CC(C)C[C@@H](CC(=O)N[C@@H](CCC(=O)O)CC(=O)O)NC(=O)[C@@H]1CNCC[C@H]1NC(=O)C[C@@H](NC(=O)C[C@H](CO)NC(=O)[C@@H]1CNCC[C@H]1N)C(C)C,Potency,[1],inactive
same,Potency,[2],> 46 µM
same,Potency,[3],inactive
same,Potency,[4],inactive
same,Potency,[5],inactive
CCCCC#Cc1ccccc1CC(=O)Nc1ccccc1,Potency,[1],2.51 µM (active)
same,Potency,[6],inactive
same,Potency,[7],2.51 µM (active)
same,Potency,[8],inactive
same,Potency,[5],0.794 µM (active)
same,Potency,[9],31.6 µM (active)
COC(=O)[C@@]1(Cc2ccc(F)cc2)[C@H]2c3cc(C(=O)N4CCCC4)n(CCF)c3C[C@H]2CN1C(=O)c1ccccc1,Potency,[1],15.8 µM (active)
same,Potency,[6],inactive
same,Potency,[3],inactive
CC(C)C[C@@H](CC(=O)N[C@@H](CCCN)CC(=O)N[C@@H]1CCCC[C@H]1C(=O)N[C@H](CC(=O)N[C@@H](CCC(=O)O)CC(=O)O)Cc1c[nH]c2ccccc12)NC(=O)[C@@H]1CCCC[C@H]1N,Potency,[1],inactive
same,Potency,[2],> 46 µM
same,Potency,[3],inactive
same,Potency,[4],inactive
CC(C)[C@@H](CC(=O)N[C@@H]1CCCC[C@H]1C(=O)N[C@H](CC(=O)N[C@@H](CCC(=O)O)CC(=O)O)Cc1c[nH]c2ccccc12)NC(=O)C[C@H](CO)NC(=O)[C@@H]1CNCC[C@H]1N,Potency,[1],inactive
same,Potency,[2],> 46 µM
same,Potency,[3],inactive
same,Potency,[4],inactive
same,Potency,[5],inactive
C[C@@]1(C(NC(=O)Cc2ccc(C(F)(F)F)cc2)c2ccc(-c3ccccc3)cc2)C[C@H]1C1CCCCC1 (stereo partly specified),Potency,[1],inactive
same,Potency,[6],inactive
CC(C)C[C@@H](CC(=O)N[C@@H](CCC(=O)O)CC(=O)O)NC(=O)[C@@H]1CCCC[C@H]1NC(=O)C[C@H](CCCN)NC(=O)C[C@H](Cc1c[nH]c2ccccc12)NC(=O)[C@@H]1CNCC[C@H]1N,Potency,[1],inactive
same,Potency,[2],> 46 µM
same,Potency,[4],inactive
same,Potency,[5],inactive
CCc1c2c(nc3cccc(SC)c13)COC2,Potency,[1],2.51 µM (active)
same,Potency,[6],inactive
COC(=O)c1ccc(C#CC(NP(=O)(c2ccccc2)c2ccccc2)c2ccccc2)cc1 (stereo unspecified),Potency,[1],20 µM (active)
same,Potency,[6],inactive
NCCC[C@@H](CC(=O)N[C@@H]1CCCC[C@H]1C(=O)N[C@H](CC(=O)N[C@@H](CCC(=O)O)CC(=O)O)Cc1c[nH]c2ccccc12)NC(=O)C[C@H](Cc1c[nH]c2ccccc12)NC(=O)[C@@H]1CCCC[C@H]1N,Potency,[1],inactive
same,Potency,[2],> 46 µM
same,Potency,[3],inactive
same,Potency,[7],inactive
same,Potency,[4],inactive
same,Potency,[5],inactive
CC(C)C[C@@H](CC(=O)N[C@H](CC(=O)N[C@@H]1CCCC[C@H]1C(=O)N[C@H](CC(=O)N[C@@H](CCC(=O)O)CC(=O)O)Cc1c[nH]c2ccccc12)C(C)C)NC(=O)[C@@H]1CNCC[C@H]1N,Potency,[1],inactive
same,Potency,[2],> 46 µM
same,Potency,[3],inactive
same,Potency,[7],inactive
same,Potency,[4],inactive
CC(C)[C@@H](CC(=O)N[C@@H]1CCNC[C@H]1C(=O)N[C@H](CC(=O)N[C@@H](CCC(=O)O)CC(=O)O)Cc1c[nH]c2ccccc12)NC(=O)C[C@H](CO)NC(=O)[C@@H]1CNCC[C@H]1N,Potency,[1],inactive
same,Potency,[2],> 46 µM
same,Potency,[3],inactive
same,Potency,[4],inactive
same,Potency,[5],inactive
CC(C)[C@@H](CC(=O)N[C@@H]1CCCC[C@H]1C(=O)N[C@H](CC(=O)N[C@@H](CCC(=O)O)CC(=O)O)Cc1c[nH]c2ccccc12)NC(=O)C[C@H](Cc1ccccc1)NC(=O)[C@@H]1CNCC[C@H]1N,Potency,[1],inactive
same,Potency,[2],> 46 µM
same,Potency,[3],inactive
same,Potency,[7],inactive
same,Potency,[4],inactive
same,Potency,[5],inactive
CC(C)C[C@@H](CC(=O)N[C@@H](CCC(=O)O)CC(=O)O)NC(=O)[C@@H]1CNCC[C@H]1NC(=O)C[C@@H](NC(=O)C[C@H](Cc1ccccc1)NC(=O)[C@@H]1CCCC[C@H]1N)C(C)C,Potency,[1],31.6 µM (active)
same,Potency,[2],> 46 µM
same,Potency,[3],inactive
same,Potency,[7],inactive
same,Potency,[4],inactive
same,Potency,[5],inactive
CC(C)C[C@@H](CC(=O)N[C@H](CC(=O)N[C@@H]1CCCC[C@H]1C(=O)N[C@H](CC(=O)N[C@@H](CCC(=O)O)CC(=O)O)CC(C)C)C(C)C)NC(=O)[C@@H]1CNCC[C@H]1N,Potency,[1],inactive
same,Potency,[2],> 46 µM
same,Potency,[3],inactive
same,Potency,[7],inactive
same,Potency,[4],inactive
